The list is not random: actives were taken first. Their share in the collection is about 19%.
DT40 TDP1 CPT: qHTS for Inhibitors of human tyrosyl-DNA phosphodiesterase 1 (TDP1): qHTS in cells in presence of CPT | chicken DT40 Tdp1-/-;hTDP1 cells + 20 nM CPT, ATP luminescence, 48 h | Potency, µM (series often up to 46.2 µM), without a hit: at the top dose activity change, negative = growth inhibition, hits mostly inhibitors | actives 12% (n = 420,000); further: potency means the concentration at half of the fitted maximal effect; nearly all actives have a fitted effect of over 55% in size
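Chicken DT40 Tdp1-/- cells complemented with human TDP1, 400 cells/well, exposed to compounds plus 20 nM camptothecin for at least 48 h at 37 C; viability read as ATP content by CellTiter-Glo luminescence.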
Giardia kill: Small Molecules that selectively kill Giardia lamblia: qHTS; Giardia lamblia trophozoite viability; activity change, % at 7.66 µM, hits read low; actives 0.15% (n = 340,000); in the data active means activity change below about -80%; inconclusive means between about -30% and that limit;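 further: parasites exposed to compound for two days anaerobically before the ATP read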
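Trophozoite viability was measured as ATP-dependent luminescence, read 15-30 min after reagent addition. Before that, parasites at 100 cells/well were exposed to compounds for 48 h, anaerobically, at 37 deg C.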
TDP1 block: qHTS Assay for Inhibitors of Tyrosyl-DNA Phosphodiesterase (TDP1); Tyrosyl-DNA phosphodiesterase 1 (Homo sapiens), Q9NUW8; Potency, µM (top dose mostly 130 µM), without a hit: at the top dose activity change, negative = inhibition, hits mostly inhibitors; recombinant TDP1, AlphaScreen DNA substrate cleavage; AID 485290, 2010; actives 0.28% (n = 350,000); further: potency means the concentration at half of the fitted maximal effect; nearly all actives have a fitted effect of over 40% in size
Target sequence (Q9NUW8 whole entry, looked up): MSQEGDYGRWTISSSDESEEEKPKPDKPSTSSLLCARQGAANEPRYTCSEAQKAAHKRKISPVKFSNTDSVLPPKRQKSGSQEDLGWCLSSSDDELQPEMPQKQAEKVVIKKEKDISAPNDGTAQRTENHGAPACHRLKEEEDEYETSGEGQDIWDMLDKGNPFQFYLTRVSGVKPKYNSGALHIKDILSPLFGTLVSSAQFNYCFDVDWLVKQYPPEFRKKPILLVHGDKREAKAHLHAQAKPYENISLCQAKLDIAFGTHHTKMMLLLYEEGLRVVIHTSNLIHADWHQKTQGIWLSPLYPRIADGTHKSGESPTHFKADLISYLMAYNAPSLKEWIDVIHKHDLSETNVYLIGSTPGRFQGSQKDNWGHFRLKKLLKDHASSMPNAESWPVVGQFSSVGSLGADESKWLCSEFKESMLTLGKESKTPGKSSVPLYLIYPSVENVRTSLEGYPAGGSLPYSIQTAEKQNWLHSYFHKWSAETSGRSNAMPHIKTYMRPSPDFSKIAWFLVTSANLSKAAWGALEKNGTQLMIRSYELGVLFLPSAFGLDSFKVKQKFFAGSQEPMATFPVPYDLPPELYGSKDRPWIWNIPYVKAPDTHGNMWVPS
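E. coli-derived human Tdp1, 1 nM final. Cpd preinc 15 min RT; substrate 15 nM final, 5 min RT; AS bead mix 10 ug/ml final, 10 min RT. Signal loss = tyrosine-FITC cleavage. No-enzyme wells = max signal.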
IL1B secr inh: qHTS for Inhibitors of Inflammasome Signaling: IL-1-beta AlphaLISA Primary Screen; THP-1 LPS/ATP IL-1B secretion, AlphaLISA, 16 h; stronger effect = lower value; actives 4.7% (n = 360,000); activity change, % at 57.5 µM; in the data active means activity change below about -50%; inconclusive means mostly about -30% to -49%
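THP-1 cells pretreated 1 hr with compounds (up to 57.5 uM final), then stimulated with LPS (250 ng/mL final) plus ATP (1.25 mM final); secreted IL-1B measured by AlphaLISA after 16 hr, decreased signal indicating inhibition.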
ELG1 repair inh: qHTS screen for small molecules that inhibit ELG1-dependent DNA repair in human embryonic kidney (HEK293T) cells expressing luciferase-tagged ELG1; HEK293T ELG1-luciferase reporter, luminescence, 16 h; DNA damage induced by 5-fluorouridine; AID 504467, 2011; Potency, µM (doses to about 46.1 µM), for the others: at the highest dose activity change, negative = inhibition, actives largely listed as inhibitors; actives 2.3% (n = 330,000); further: potency means the concentration at half of the fitted maximal effect; nearly all actives have a fitted effect of over 55% in size
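Overnight (16 hr) co-exposure of 2,000 cells/well to 5-fluorouridine and compound at 37 °C preceded detection. Luciferase was quantified via ONE-Glo luminescence; loss of signal denotes inhibition.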
DT40 TDP1 no CPT: qHTS for Inhibitors of human tyrosyl-DNA phosphodiesterase 1 (TDP1): qHTS in cells in absence of CPT. DT40 Tdp1-/- hTDP1 cells, no CPT, ATP luminescence, 48 h. Potency, µM (highest dose often 46.2 µM), for the others: top-dose activity change, negative = growth inhibition, usual class: inhibitors. actives 15% (n = 420,000); further: potency means the concentration at half of the fitted maximal effect; nearly all actives have a fitted effect of over 55% in size
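Growth of hTDP1-complemented DT40 Tdp1-knockout cells is measured by ATP luminescence after at least 48 hr compound exposure at 37 °C, with DMSO substituting for the 20 nM CPT used in the parallel screen.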
* = called active by the depositor; ? = inconclusive; . = no result shown; [ ] = another dose, or the depositor's remark. Unless noted, the call rests on the fitted dose curve; in most records, active means well fitted curve in the direction sought with a large enough effect; inconclusive means small, poorly fitted or top-dose-only effect, or another doubt; inactive means no such curve, though single readings can be large; an effect the other way counts as inactive or inconclusive. On the % scale 0 is the no-effect control and ±100 the full control effect.

SMILES | DT40 TDP1 CPT | Giardia kill | TDP1 block | IL1B secr inh | ELG1 repair inh | DT40 TDP1 no CPT
Oc1ccc(C[C@@H]2CNCCN2CCc2cc(C(F)(F)F)cc(C(F)(F)F)c2)cc1 | 23µM* | 31 | -3% | -67* | 13% | ?
Cc1ccccc1-c1nc(NCCN2CCOCC2)c2ccccc2n1 | -11% | . | 7.9µM* | . | . | -22%
O=C(/C=C/c1ccc([N+](=O)[O-])cc1)c1ccccc(=O)c1O | 2.6µM* | 4 | . | -98* | . | 3.3µM*
COc1ccc(/C=C/C(=O)NC(=S)NNC(=O)c2cnccn2)cc1 | 2.9µM* | -28 | 10% | 125 | ? | 5.2µM*
CC(C)Nc1nc(Nc2ccc(F)cc2)c2sccc2n1 | 26µM* | . | . | -5 | . | ?
CC(C)NC(=O)c1cc2c(-c3ccc(Cl)cc3)nn(C)c2s1 | -8% | 21 | 2% | 16 | ? | -20%
CN(C)CCNC(=O)C1(C)Cc2c(-c3cccc(C(F)(F)F)c3)ccnc2O1 (centres undefined) | -73% | . | . | 0 | . | 6.5µM*
COCC(C)NS(=O)(=O)c1ccc(NC(=O)c2ccccn2)cc1 (centres undefined) | ? | -15 | . | 23 | 1% | 1%
O=C1c2ccccc2CCC12N=NCC2c1ccc(Cl)cc1 (centres undefined) | -1% | -4 | -1% | 11 | -6% | ?
COc1cccc(Nc2nc(N)c([N+](=O)[O-])c(N3CCOCC3)n2)c1 | ? | 9 | . | 16 | 23µM* | 23µM*
O=C(CNC(=O)c1ccccc1)OCCCOC(=O)CNC(=O)c1ccccc1 | 5% | 4 | 6% | 5 | 13% | 7%
CCOc1ccc(-n2c(=O)c3c(C)c(C(=O)N(C)C)sc3n(Cc3cc(C)ccc3C)c2=O)cc1 | 3% | . | -2% | . | . | 1%
CC(C(=O)Nc1ccc(O)cc1C(=O)O)N1C(=O)/C(=C\c2cccs2)SC1=S (centres undefined) | -5% | -15 | 6% | -2 | -3% | -21%
COc1ccc2c(c1)c(=O)oc1cc(OCC(=O)N3CCCC(C)C3)ccc12 (centres undefined) | ? | 18 | . | -1 | ? | 13µM*
COc1ccc2c(c1)c(=O)oc1cc(OCC(=O)N3CCC(C)CC3)ccc12 | ? | 5 | . | -7 | -21% | 21µM*
Cc1ccc(S(=O)(=O)N/N=C/c2cc(Br)c(C)o2)cc1 | 16µM* | 1 | -1% | 12 | -15% | ?
CC1CCCN(C(=O)CN(C)S(=O)(=O)c2ccc3c(c2)c(=O)n(C)c(=O)n3C)C1 (centres undefined) | -15% | -17 | 2% | 16 | 16% | 16%
COc1ccc(CCNC(=O)c2cc3ccccc3oc2=O)cc1 | 10% | 0 | . | 1 | 16% | 3%
COc1ccc(NC(=O)c2ccc([N+](=O)[O-])s2)c([N+](=O)[O-])c1 | -27% | ? | -12% | 0 | -5% | -8%
O=C(Nc1ccccc1)c1nn(-c2ccccc2)c(=O)cc1C(F)(F)F | ? | -3 | -6% | 15 | 6% | -26%
O=C1CN(C(=O)CN2CCN(S(=O)(=O)c3ccccc3)CC2)c2ccccc2N1 | -23% | . | . | 2 | . | -15%
COc1ccc(C(=O)c2c3ccc([N+](=O)[O-])cc3[n+]([O-])n2CCCC(N)=O)cc1 | 9.2µM* | ? | 3% | 5 | -20% | 21µM*
Cc1ccc(OC(C)C(=O)Nc2ccc(Cl)cn2)c([N+](=O)[O-])n1 (centres undefined) | 2% | -27 | 1% | 0 | ? | -14%
CCOC(=O)N1CCN(S(=O)(=O)N2CCCC(C(=O)NCCc3ccc(C)cc3)C2)CC1 (centres undefined) | ? | 13 | 0% | -5 | -6% | -6%
CNC(=O)COc1ccc(NC(=O)CCn2nc(-c3ccc(C)cc3)c3ccccc3c2=O)cc1 | ? | . | 0% | . | . | 21µM*
SMILES | DT40 TDP1 CPT | Giardia kill | TDP1 block | IL1B secr inh | ELG1 repair inh | DT40 TDP1 no CPT
Cc1ccc(C)c(N(C)C(=O)c2cc3c(=O)[nH]c4ccc(C)cc4c3s2)c1 | 16µM* | -4 | . | -3 | -16% | 4.1µM*
Cc1ccc(C)c(CN2C(=O)c3ccccc3Sc3ccc(C(=O)NCc4ccc5c(c4)OCO5)cc32)c1 | 15% | 6 | 2% | . | . | -14%
COc1ccc2c(c1)sc1ncc(C(=O)NCc3ccc(OC(C)C)cc3)c(=O)n12 | 4% | . | 4% | . | . | -26%
Cc1ccc2c(c1)-c1c(c(C(=O)N3CCN(c4cc(C)ccc4C)CC3)nn1C)CS2 | ? | . | -1% | . | . | 15µM*
Cc1cccn2c(=O)c3cc(C(=O)NCc4ccccc4Cl)sc3nc12 | 4% | . | 5% | . | . | -4%
CCN(CC)c1nc2c(-c3cccc(Br)c3)nnn2c2ccccc12 | -2% | . | -4% | . | . | -22%
COc1ccc(C2CC(c3ccc(Br)cc3)=NN2C(=O)CN2CCCC2)cc1 (centres undefined) | ? | 17 | -1% | -62* | ? | 12µM*
COC1=C(Br)C(=O)c2ncccc2C1=O | 0.52µM* | 5 | . | -14 | . | 0.58µM*
Cc1oc2cc3oc(=O)c(CCC(=O)NC4CC4)c(C)c3cc2c1C | 5.8µM* | -8 | . | -15 | 8% | 9.2µM*
CCOc1ccc(-c2nc(N)ncc2Oc2ccc(OC)cc2)c(O)c1 | -5% | -7 | 8% | -87* | 0% | 2%
COc1ccccc1C(=O)N/C(=C/c1ccc(Br)cc1)C(=O)N1CCOCC1 | -26% | . | . | 8 | . | ?
CCOC(=O)C1=C(CS(=O)(=O)c2ccccc2)NC(=O)NC1c1cc(OC)c(O)c(OC)c1 (centres undefined) | -3% | -12 | 0% | 26 | 2% | 12%
CN(C)S(=O)(=O)c1cccc(-c2csc(=Nc3ccccc3)n2CCCN2CCOCC2)c1 | ? | -3 | 7% | -25 | ? | ?
CCOc1ccc(CNS(=O)(=O)c2ccc3[nH]c4c(c3c2)CCCC4)cc1OC | ? | . | 11% | . | . | 23µM*
O=C(Nc1ccc(N2CCN(C(=O)c3ccccc3)CC2)c(Cl)c1)c1ccco1 | 16µM* | -3 | 1% | -79* | 12µM* | 13µM*

Screening results: PubChem, National Center for Advancing Translational Sciences (NCATS)
